Screening results (PubChem)
In the library only some 7.4% were active in any assay of this set; here they are far more common.
ELG1 genotoxic: inducers of genotoxicity in HEK293T ELG1-luciferase cells; 330,000 compounds, 1.3% hits; Potency, µM (series often up to 46 µM), for the others: top-dose activity change, positive = activation, most hits filed as activators; HEK293T ELG1-luciferase reporter, luminescence, 16 h; AID 504466; also: % of control where 0% means no effect; nearly all actives have a fitted effect of over 60% in size
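HEK293T cells expressing luciferase-tagged ELG1 were exposed to compound or DMSO vehicle for 16 hr at 37 °C and 5% CO2. Luciferase activity was then measured with ONE-Glo after 30 min at room temperature.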
FLuc counter: counter-screen for miR-21 project: firefly luciferase inhibitors or activators | P08659 | purified FLuc, Km substrates, luminescence inhibition | Potency, µM (series often up to 57.5 µM), for inactives: top-dose activity change, negative = inhibition, hits mostly inhibitors | 360,000 compounds, 6.9% hits | AID 588342;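 also: plate controls were vehicle for no effect and reference inhibitor for full effect; nearly all actives have a fitted effect of over 55% in size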
Target sequence (P08659 whole entry, looked up): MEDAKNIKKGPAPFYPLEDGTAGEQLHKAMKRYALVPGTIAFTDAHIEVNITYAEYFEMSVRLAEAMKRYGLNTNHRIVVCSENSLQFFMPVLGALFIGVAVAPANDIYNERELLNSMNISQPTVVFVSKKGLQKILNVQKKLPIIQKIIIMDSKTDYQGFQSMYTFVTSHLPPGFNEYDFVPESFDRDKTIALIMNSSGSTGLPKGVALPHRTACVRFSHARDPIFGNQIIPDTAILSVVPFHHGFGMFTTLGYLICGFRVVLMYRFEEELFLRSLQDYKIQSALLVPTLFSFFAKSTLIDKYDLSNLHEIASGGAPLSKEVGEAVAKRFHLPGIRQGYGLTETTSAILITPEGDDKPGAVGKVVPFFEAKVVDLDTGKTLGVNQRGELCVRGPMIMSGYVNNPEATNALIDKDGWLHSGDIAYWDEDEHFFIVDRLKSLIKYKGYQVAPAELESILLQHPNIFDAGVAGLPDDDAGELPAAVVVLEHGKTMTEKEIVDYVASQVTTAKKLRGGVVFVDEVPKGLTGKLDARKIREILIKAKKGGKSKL
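Purified P. pyralis luciferase, 10 nM final, with Km-level 10 uM D-luciferin and 10 uM ATP in 50 mM Tris acetate pH 7.5, 10 mM Mg acetate, 0.01% Tween-20, 0.05% BSA; 6-point qHTS titration about 60 µM downward; luminescence read.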
Luc counter: blocks Kinase-Glo luciferase, a counter-screen artifact; Kinase-Glo luciferase, ATP luminescence, 8 min; Q27757; Potency, µM (highest dose often 38.3 µM), for the others: at the highest dose activity change, negative = inhibition, usual class: inhibitors; 200,000 compounds, 0.28% hits; also: % is scaled to controls: 0 for no effect and ±100 for the full control effect; nearly all actives have a fitted effect of over 60% in size
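Compounds were added to a substrate mix at pH 7.2 (50 mM imidazole, 10 uM ATP, within the enzyme's linear range), followed by Kinase-Glo detection reagent; luminescence was measured after 8 minutes at ambient temperature.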
NPC1 prom act: activators of NPC1 promoter | AID 485313 | 320,000 compounds, 2.4% hits | Huh7 NPC1 promoter luciferase reporter, 24 h | Potency, µM (doses to about 9.22 µM), for inactives: top-dose activation, usual class: activators; also: % of control where 0% means no effect; nearly all actives have a fitted effect of over 60% in size
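Readout is luciferase luminescence, reflecting NPC1 promoter activation in stably transfected Huh7 cells after 24 h compound exposure at 37 °C in reduced-serum medium with 10% FBS.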
SMN2 splice up: SMN2 splice variant enhancement; Potency, µM (series often up to 46.1 µM), for the others: top-dose activity change, positive = activation, usual class: activators; 210,000 compounds, 2.8% hits; HEK293 SMN2-luciferase splicing reporter, luminescence, 30-36 h; also: % of control where 0% means no effect; nearly all actives have a fitted effect of over 55% in size
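HEK293 cells carry an SMN2 […]–luciferase reporter in which exon 7 inclusion puts luciferase in frame. Cells were plated 10-12 h before compound addition, then incubated 30-36 h at 37C. ONE-Glo luminescence was read; sodium butyrate at 4.5 mM final served as control.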
Rab9 promoter act: activators of Rab9 promoter | Potency, µM (doses to about 9.22 µM), for the others: top-dose activation, negative = inhibition, actives largely listed as activators | Huh7 Rab9 promoter-luciferase reporter, luminescence, 24 h | 320,000 compounds, 2.8% hits; also: % of control where 0% means no effect; nearly all actives have a fitted effect of over 60% in size
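Promoter activation is measured as luciferase luminescence in Huh7 cells stably transfected with a Rab9 promoter–luciferase construct, following 24 h compound exposure at 37 °C and 10 min reagent incubation at ambient temperature.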
The depositor's hits bear a star; ? = inconclusive; nt = no result given. Calls follow the shape of the dose curve; as a rule, active = well fitted curve in the direction sought with a large enough effect; inconclusive = small, poorly fitted or top-dose-only effect, or another doubt; inactive = no such curve, though single readings can be large; an effect the other way counts as inactive or inconclusive. Potency is read from the fitted curve at half-maximal effect.

SMILES | ELG1 genotoxic | FLuc counter | Luc counter | NPC1 prom act | SMN2 splice up | Rab9 promoter act
Cn1ncc(Cl)c1C(=O)NCC1CCCO1 (centres undefined) | -3% | 4% | nt | -1% | nt | -6%
COc1cc(OC)cc(C(=O)NC(C(=O)N2CCc3ccccc3C2)C(C)C)c1 (centres undefined) | -9% | 4% | nt | -7% | nt | 1%
NC(=S)N=Nc1c(O)[nH]c2ccccc12 | -2% | -19% | -3% | 2% | -4% | -2%
COc1ccc(/C=N/n2c(C)nc3ccccc3c2=O)cc1OC | 1% | -5% | nt | 10% | nt | -3%
CCCCC(=O)Nc1ccc(C(=O)c2ccccc2)cc1 | 12% | ? | 3% | 8% | 3% | 24%
Cc1ccc(OCc2nnc(-c3ccccc3)o2)cc1 | nt | 17µM* | nt | nt | 25% | nt
COCCn1c(SCC(=O)N2CCC(C)CC2)nc2c([nH]c3ccccc32)c1=O | ? | -1% | nt | 4% | nt | 9%
Cc1cc(=O)oc2cc(NC(=O)CCOc3ccccc3)ccc12 | ? | -2% | nt | 23% | nt | 27%
O=C(N/N=C/c1cccnc1)c1ccc([N+](=O)[O-])cc1 | 0% | 15µM* | -2% | -4% | -12% | -2%
CCOc1ccc2nc(NC(=O)c3cnccn3)sc2c1 | ? | 1.5µM* | nt | 0.79µM* | nt | 0.25µM*
O=C(Nc1ccc2nc(-c3cccs3)[nH]c2c1)c1ccco1 | 4% | 7.6µM* | -5% | 27% | ? | ?
N#CCSc1ccccc1NC(=O)CN1C(=O)C2CC=CCC2C1=O (centres undefined) | 0% | 0% | nt | -3% | nt | 7%
CCSc1ncc(/C=N/Nc2ccc(Cl)cc2)n1C | ? | 3µM* | 0% | 1.6µM* | 20µM* | 2.8µM*
O=C(Nc1nccs1)c1c(O)c2c([nH]c1=O)CCCC2 | 8% | ? | nt | ? | nt | 2.2µM*
COc1ccc(CNC(=O)c2cc3ccccn3n2)c(OC)c1 | nt | -14% | nt | nt | nt | nt
CCOc1cccc(C(=O)NC(=S)Nc2ccc(Cl)cc2C(=O)O)c1 | 1% | ? | -4% | -10% | -1% | -6%
CCc1ccc(/C=C2\Oc3c(ccc(O)c3CN3CCN(C)CC3)C2=O)cc1 | 8% | 12µM* | nt | ? | nt | 0%
CCC(O)OC(O)CC (centres undefined) | nt | nt | nt | nt | 3% | nt
CC(C#Cc1ccc2c(c1)COc1c3ccccc3nn1-2)OC(C)(C)C (centres undefined) | 12% | 11µM* | nt | ? | nt | ?
CCc1c(C)nc2ncnn2c1NCCc1ccc(Cl)cc1 | -6% | 1% | -1% | -29% | nt | -42%
O=C(COC(=O)c1ccco1)NCCNC(=O)COC(=O)c1ccco1 | 1% | 4% | nt | -3% | nt | 7%
COc1ccc(N=Cc2c(O)c3ccccc3n2C(C)=O)cc1 | 13% | 1.1µM* | nt | ? | nt | ?
C=CCn1c(C)cc(C(=O)CSc2nc(N)cc(N)n2)c1C | 3% | 21µM* | -2% | 1% | -1% | 21%
COC(=O)Cc1c(C)c2ccc3c(c2oc1=O)CN(Cc1ccc(Cl)cc1)CO3 | nt | -5% | nt | nt | 11% | nt
CCOC(=O)c1ccc(NC(=O)C(=O)NCc2ccccn2)cc1 | 3% | -12% | 5% | 4% | -3% | -2%
CC(C)(C)N(NC(=O)Nc1ccc(Cl)c(Cl)c1)C(=O)c1ccccc1 | 1% | -2% | 1% | 0% | 4% | -2%
CCCCOc1ccc(C(=O)N/N=C/c2cn[nH]c2-c2ccc(OC)c(OC)c2)cc1 | -3% | 12µM* | 0% | -2% | -1% | -3%
O=C(Nc1cccc(O)c1)c1cccc(NC(=O)c2cccs2)c1 | -12% | 13µM* | nt | 15% | nt | 0%
